LmPK inhibitor: inhibitors of Leishmania mexicana pyruvate kinase; Q27686; purified LmPK, Kinase-Glo ATP luminescence, 1 h; Potency, µM (titrated, usually from 57.5 µM), without a hit: top-dose activity change, negative = inhibition, actives largely listed as inhibitors; hit rate 0.37% among 290,000; AID 1721; also: % is scaled to controls: 0 for no effect and ±100 for the full control effect
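qHTS format; LmPK 0.1 nM; substrates PEP 0.5 mM and ADP 0.1 mM. One-hour room-temperature incubation, then coupled luciferase luminescence; 0.5 nM enzyme wells mark activation.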
RE007 growth inh: less growth of the S. pombe RE007 Vpr strain; S. pombe RE007 Vpr strain, BacTiter-Glo ATP luminescence, 24 h; Potency, µM (top dose mostly 92.2 µM), without a hit: at the highest dose activity change, negative = less growth, most hits filed as inhibitors; hit rate 0.21% among 360,000; AID 651644; active = well fitted falling curve with a large enough effect; inconclusive = small, poorly fitted or top-dose-only effect; inactive = no such curve, though single readings can be large or run the other way; also: % is scaled to controls: 0 for no effect and ±100 for the full control effect; nearly all actives have a fitted effect of over 50% in size
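Fission yeast strain RE007, carrying one chromosomally integrated HIV-1 vpr copy, was seeded at OD 0.01 in PMG+AL medium with 23 nL pinned compound. After 24 h at 30 °C and 99% humidity, viability was read by BacTiter-Glo luminescence.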
NS1 function inh: influenza NS1 inhibition. Potency, µM (doses to about 46.1 µM), for inactives: at the top dose activity, positive = more growth. hit rate 0.4% among 270,000; calls by dose curve; also: actives are rising curves; nearly all actives have a fitted effect of over 50% in size
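S. cerevisiae expressing influenza A NS1, grown in glucose, washed, then diluted 1:100 into pH 6.0 -URA galactose medium with 23 nl compound. Growth recovery read as OD600; NS1-free strain serves as control.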
FBPA Giardia inh: blocks Giardia fructose-bisphosphate aldolase activity | hit rate 0.71% among 290,000 | purified Giardia FBPA | A8B2U2 | Potency, µM (series often up to 59.6 µM), for the others: top-dose activity, negative = inhibition, usual class: inhibitors | AID 2451; also: % is scaled to controls: 0 for no effect and ±100 for the full control effect; nearly all actives have a fitted effect of over 55% in size
Target sequence (A8B2U2 whole entry, looked up): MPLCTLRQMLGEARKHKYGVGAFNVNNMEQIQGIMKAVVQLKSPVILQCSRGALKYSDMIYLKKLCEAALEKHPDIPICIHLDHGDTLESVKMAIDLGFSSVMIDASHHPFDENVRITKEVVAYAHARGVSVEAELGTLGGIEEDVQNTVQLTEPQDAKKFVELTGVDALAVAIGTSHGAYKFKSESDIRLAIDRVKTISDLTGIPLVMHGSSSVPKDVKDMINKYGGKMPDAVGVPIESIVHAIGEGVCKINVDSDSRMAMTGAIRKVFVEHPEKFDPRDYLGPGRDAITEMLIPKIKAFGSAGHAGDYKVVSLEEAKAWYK
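40 nM FBPA preincubated 10 min at RT with compound (up to 57.5 uM final), then substrate plus GAPDH/TPI/NAD/arsenate coupling and diaphorase/resazurin added. Fluorescence read after 20 min at RT, 525/598 nm.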
Sm TGR inh: inhibitors of Schistosoma mansoni thioredoxin glutathione reductase; Q962Y6; purified TGR, DTNB reduction, TNB absorbance 405 nm; Potency, µM (highest dose often 114 µM), without a hit: at the top dose activity change, negative = inhibition, usual class: inhibitors; hit rate 3% among 360,000; also: % is scaled to controls: 0 for no effect and ±100 for the full control effect; nearly all actives have a fitted effect of over 60% in size
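First, TGR (20 nM dispensed) and NADPH were mixed with compound. Second, a 15 min room-temperature incubation followed. Third, further NADPH and then DTNB were added to start the reaction. Finally, TNB absorbance was monitored kinetically.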
TbPYK inhibitor: blocks Trypanosoma brucei pyruvate kinase; hit rate 0.12% among 410,000; Potency, µM (series often up to 76.8 µM), inactives show top-dose activity, negative = inhibition, actives largely listed as inhibitors; Q57TT1; TbPYK enzyme, Kinase-Glo Plus ATP luminescence, 45 min; also: % is scaled to controls: 0 for no effect and ±100 for the full control effect; nearly all actives have a fitted effect of over 50% in size
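Quantitative HTS: titrated library compounds versus trypanosomal pyruvate kinase in TEA buffer (pH 7.2) containing KCl, MgCl2, BSA and Tween-20. Reactions were initiated with ADP, 130 uM final. Kinase-Glo Plus luminescence was read after 45 min at RT.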
Starred values were filed as active, the others as inactive; [ ] = remark or other dose. Only some compounds are listed: those with a hit (about 3.5% of all), similar ones and a draw of the others. Unless noted, calls follow the shape of the dose curve; as a rule, active = well fitted curve in the direction sought with a large enough effect; inconclusive = small, poorly fitted or top-dose-only effect, or another doubt; inactive = no such curve, though single readings can be large; an effect the other way counts as inactive or inconclusive. Potency is read from the fitted curve at half-maximal effect.

`O=C(c1ccco1)N1CCN(C2CC(=O)N(c3ccc(F)c(Cl)c3)C2=O)CC1` (stereo not drawn) gave LmPK inhibitor -0.4%, RE007 growth inh inconclusive, NS1 function inh 2.0%, FBPA Giardia inh -1.5%, Sm TGR inh 20µM* and TbPYK inhibitor -12.6%.
C=C1C(=O)O[C@H]2C[C@]3(C)C([C@@H](OC(=O)/C(C)=C/C)[C@H]12)[C@](C)(O)CC[C@H]3O (stereo partly drawn) was read as LmPK inhibitor 3.7%, RE007 growth inh 10.3%, NS1 function inh 7.6%, FBPA Giardia inh 13.3%, Sm TGR inh 14.1µM* and TbPYK inhibitor -4.6%.
`O=C(OCC(=O)N1CCN(C(=O)c2ccco2)CC1)c1cc(-c2ccco2)nc2ccccc12` gave LmPK inhibitor 1.3%, RE007 growth inh 2.3%, NS1 function inh 22.2%, FBPA Giardia inh inconclusive, Sm TGR inh 5.01µM* and TbPYK inhibitor inconclusive.
Screening O=[N+]([O-])c1cc([N+](=O)[O-])c2nonc2c1Nc1ccccc1O returned LmPK inhibitor 6.6%, RE007 growth inh -16.2%, NS1 function inh -49.2%, FBPA Giardia inh -8.1%, Sm TGR inh 50.1µM* and TbPYK inhibitor -1.0%.
Screening Cc1ccc(-c2noc(C3CCCN(C(=O)C4CCCCC4)C3)n2)o1 (stereo not drawn) returned LmPK inhibitor -4.8%, RE007 growth inh 5.2%, NS1 function inh -6.8%, FBPA Giardia inh -4.4%, Sm TGR inh 25.1µM* and TbPYK inhibitor -25.4%.
CCOC(=O)CSc1nnc(CSc2nc(C)cc(C)n2)n1Cc1ccco1 was read as LmPK inhibitor 12.2%, RE007 growth inh 10.4%, NS1 function inh -2.7%, FBPA Giardia inh 0.6%, Sm TGR inh 44.7µM* and TbPYK inhibitor -12.1%.
CC1Cc2cc(/C(O)=C3/C(=O)C(=O)N(Cc4ccco4)C3c3cccs3)ccc2O1 (stereo not drawn) was read as LmPK inhibitor -0.3%, RE007 growth inh 13.0%, NS1 function inh 5.9%, FBPA Giardia inh 0.7%, Sm TGR inh 35.5µM* and TbPYK inhibitor 5.3%.
For O=C(Nc1ccccc1C(=O)N/N=C/c1ccncc1)c1ccccc1 the results were LmPK inhibitor 25.1µM*, RE007 growth inh 8.91µM*, FBPA Giardia inh -1.0%, Sm TGR inh 2.2% and TbPYK inhibitor inconclusive.
Screening CCOC(=O)C1CCCN(C(=O)Cn2ncc3c(C)n(Cc4ccccc4F)c(C)c3c2=O)C1 (stereo not drawn) returned Sm TGR inh -6.1% and TbPYK inhibitor 1.5%.
O=C(NC(=S)Nc1ccc(CN2CCOCC2)cc1)c1ccco1 was read as LmPK inhibitor 2.7%, RE007 growth inh 3.7%, NS1 function inh 4.4%, FBPA Giardia inh -10.4%, Sm TGR inh 31.6µM* and TbPYK inhibitor -4.4%.
Screening C#C[C@]1(O)CC[C@H]2C3CCC4=Cc5oncc5CC4(C)C3CCC21C (stereo partly drawn) returned NS1 function inh -20.1% and FBPA Giardia inh -4.7%.
For CCOC(=O)c1cnc2ccc(C)cc2c1Nc1ccc(OCc2ccccc2Cl)cc1 the results were Sm TGR inh 12.7% and TbPYK inhibitor 13.6%.
Screening CCOC(=O)C(=O)NCc1ccc(/C=C2/N=C(C)C(C(=O)OCC)=C2O)o1 returned LmPK inhibitor 4.1%, RE007 growth inh -5.3%, NS1 function inh 4.5%, FBPA Giardia inh inconclusive, Sm TGR inh 31.6µM* and TbPYK inhibitor -4.1%.
`Cc1ccccc1C(=O)N/N=C/c1ccc([N+](=O)[O-])s1` gave LmPK inhibitor 3.4%, RE007 growth inh -27.9%, NS1 function inh -87.8%, FBPA Giardia inh -1.9%, Sm TGR inh -35.1% and TbPYK inhibitor -2.8%.
For COc1ccc(C2NC(=O)N(C)C3=C2C(=O)N(c2cccc(C(=O)O)c2)C3)cc1 (stereo not drawn) the results were Sm TGR inh -1.6% and TbPYK inhibitor -10.8%.
For Cc1ccc(S(=O)(=O)NC(Cc2ccccc2)C(=O)NN)cc1 (stereo not drawn) the results were LmPK inhibitor -3.8%, RE007 growth inh -3.2%, NS1 function inh 27.6%, FBPA Giardia inh -12.3%, Sm TGR inh -10.2% and TbPYK inhibitor 3.0%.
COc1ccc2nc(/N=C/c3c(C)[nH]n(-c4ccc(C)cc4)c3=O)sc2c1 was read as LmPK inhibitor 12.6µM*, RE007 growth inh inconclusive, NS1 function inh 3.5%, FBPA Giardia inh 11.8%, Sm TGR inh 1.0% and TbPYK inhibitor -22.6%.
`CC1(C)CC(=O)C(=CN2CCOCC2)C(=O)C1` gave LmPK inhibitor 21.3%, RE007 growth inh 0.2%, NS1 function inh 12.1%, FBPA Giardia inh 1.2%, Sm TGR inh 7.08µM* and TbPYK inhibitor -12.2%.
Screening COc1ccccc1CNC(=O)CCNS(=O)(=O)c1ccc2c(c1)CCCC(=O)N2 returned Sm TGR inh 8.5% and TbPYK inhibitor -0.3%.
COc1ccc(CCNC(=O)/C=C/c2ccco2)cc1OC was read as LmPK inhibitor -2.8%, RE007 growth inh -14.5%, NS1 function inh 7.3%, FBPA Giardia inh -1.9%, Sm TGR inh 11.2µM* and TbPYK inhibitor inconclusive.
Screening FC(F)Oc1ccccc1NC(=S)Nc1cccnc1 returned LmPK inhibitor 10.7%, RE007 growth inh 9.3%, FBPA Giardia inh -5.6%, Sm TGR inh 22.4µM* and TbPYK inhibitor -3.7%.
CCOc1ccccc1NC(=O)c1c(NCc2ccc(C)o2)sc2c1CCCCC2 was read as Sm TGR inh 8.91µM* and TbPYK inhibitor inconclusive.
For Cc1ccc(NC(=O)C2CCCN(S(=O)(=O)c3c(C)n[nH]c3C)C2)c(C)c1 (stereo not drawn) the results were Sm TGR inh 8.9% and TbPYK inhibitor -0.1%.
`CCOc1ccc(CNC(=O)CC(C)n2nc(C)cc2C)cc1OC` (stereo not drawn) gave Sm TGR inh -9.8% and TbPYK inhibitor 0.4%.
`c1c2c(cc3sc(N4CCOCC4)nc13)OCO2` gave LmPK inhibitor 15.8µM*, RE007 growth inh inconclusive, NS1 function inh -57.6%, FBPA Giardia inh -4.8%[12.9 µM], Sm TGR inh 16.7% and TbPYK inhibitor inconclusive.
O=S(=O)(NCc1ccccc1Cl)c1ccc(N2CCCCS2(=O)=O)cc1 was read as Sm TGR inh -6.0% and TbPYK inhibitor 0.0%.
`Oc1ccc(Nc2ccc3ccccc3c2)cc1` gave RE007 growth inh inconclusive and TbPYK inhibitor -15.5%.
`O=C(O)CC12CC3CC(C1)CC(n1ncc(NCc4ccco4)c(Cl)c1=O)(C3)C2` gave LmPK inhibitor 2.0%, RE007 growth inh 9.3%, NS1 function inh 5.4%, FBPA Giardia inh -5.9%, Sm TGR inh 11.2µM* and TbPYK inhibitor -20.5%.
`CC(=O)c1ccc(N2CCN(c3ncnc4c3nc3n4CCCC3)CC2)cc1` gave Sm TGR inh 2.6% and TbPYK inhibitor -4.0%.
